In PubChem BioAssay (NCATS) one finds Potency data, which are given here for 27 molecules.

Results filed as inconclusive are left out. Where a call stands in place of a potency, no number is given. The source made the active and inactive calls. Calls come from the whole dose curve; as a rule, active = well fitted inhibition curve with a large enough effect; inconclusive = small, poorly fitted or top-dose-only effect; inactive = flat fitted curve, though single readings scatter.

The test system of one experiment is UISO. Briefly: qHTS assay to identify novel small-molecules to repurpose for Merkel cell carcinoma treatment (AID 1296009). Note: nearly all actives have a fitted effect of over 60% in size. The settings on record: MCC and control cell lines, CellTiter-Glo viability, 72 h; series mostly up to 46 µM. The method in brief:
(§1)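 Luminescence from CellTiter-Glo, read 10 min after addition at room temperature, reported viability following a 72 hr, 37 degree celsius treatment with NPC or MIPE compounds in titration; values normalized to plate controls.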
(In qHTS, concentration-response curves come from the screen itself.)
With `COC(=O)[C@@H]1[C@H]2C[C@H]3c4[nH]c5ccccc5c4CCN3C[C@@H]2CC[C@@H]1O`, the Potency result was “inactive”.
With `CCCCCN(C)CCC(O)(P(=O)(O)O)P(=O)(O)O`, the Potency entry was “inactive”.
For the molecule `CCC(CC)[C@H](NC(C)=O)[C@@H]1[C@H](O)[C@@H](C(=O)O)C[C@@H]1N=C(N)N`, the Potency result is “inactive”.
For the molecule `Cn1c(N2CCCCS2(=O)=O)nc(C(=O)NCc2ccc(F)cc2)c(O)c1=O`, the Potency result was “inactive”.
The same measure, in the same setting: then `CCC(=O)O[C@]1(C(=O)CO)CC[C@H]2[C@@H]3CCC4=CC(=O)CC[C@]4(C)[C@@H]3CC[C@@]21C`, with “inactive”.
As to `CC1CCC(C(=O)N(c2cc(C#CC(C)(C)C)sc2C(=O)O)C2CCC(O)CC2)CC1` (stereo unspecified), the Potency result is “inactive”.
Take `CCCNC(=O)NS(=O)(=O)c1ccc(Cl)cc1`: the Potency entry is “inactive”.
Still for that read-out and setting: as for `COc1cc(O)c2c(c1)C(=O)c1cc(C)cc(O)c1C2=O`, the entry is “inactive”; as for `COc1ccc(-c2coc3cc(O)cc(O)c3c2=O)cc1`, “inactive”; as for `CCN(CC)CCNC(=O)c1ccc(N)cc1`, “inactive”.
The same measure, in the same setting: then `CC(=Cc1ccccc1)C=C1SC(=S)N(CC(=O)O)C1=O`, with “inactive”.
As to `Cc1ccc(Nc2cc(-c3cccc(N4C(=O)c5ccccc5C4=O)c3)ncn2)cc1NS(C)(=O)=O`, the Potency entry is “inactive”.
Still for that read-out and setting: then `Cc1cccc(C)c1OCC(C)N` (stereo unspecified), with “inactive”; and `NC(=O)NN=Cc1ccc([N+](=O)[O-])o1`, with “inactive”; and `CCOC(=O)C1=C(N)Oc2ccc(Br)cc2C1C(C#N)C(=O)OCC` (stereo unspecified), with “inactive”.
Still for that read-out and setting: then `O=C(O)c1cc(-c2ccccc2)nc2ccccc12`, with “inactive”; and `O=c1cc(-c2cccc3c2Sc2ccccc2S3)oc(N2CCOCC2)c1`, with “inactive”; and `CCOC1OC(=O)C[C@H]1NC(=O)[C@@H]1CCCN1C(=O)[C@@H](NC(=O)c1ccc(N)c(Cl)c1)C(C)(C)C` (stereo partly specified), with “inactive”.
Consider `CC#CCn1c(N2CCC[C@@H](N)C2)nc2c1c(=O)n(Cc1nc(C)c3ccccc3n1)c(=O)n2C`, for which the Potency entry was “inactive”.
For the molecule `OC[C@H]1O[C@@H](n2cnc3c2NC=NC[C@@H]3O)C[C@H]1O`, the Potency result was “inactive”.
As for `NC(N)=Nc1nc(CSCC/C(N)=N/S(N)(=O)=O)cs1`, the Potency entry was “inactive”.
On the same count and under the same terms, as for `CN(C)CCC=C1c2ccccc2COc2ccc(CC(=O)O)cc21`, the entry is “inactive”.
For the molecule `COc1ccccc1N1CCN(CCCNc2cc(=O)n(C)c(=O)n2C)CC1`, the Potency entry is “inactive”.
With `CON=C(C(=O)N[C@@H]1C(=O)N2C(C(=O)OCOC(=O)C(C)(C)C)=C(C=Cc3scnc3C)CS[C@H]12)c1csc(N)n1`, the Potency result was “inactive”.
`COc1cccc(-c2cc(=O)c3ccccc3o2)c1N`: the Potency result was “inactive”.
As for `Cc1ccc([C@@H]2O[C@H](CO)[C@@H](O)[C@H](O)[C@@H]2O)cc1Cc1ccc(-c2ccc(F)cc2)s1`, the Potency result is “inactive”.
On to `O=C(OCC#CCSc1nnc(-c2cccc3ccccc23)o1)c1cc2ccccc2s1`, for which the Potency entry was “inactive”.

The test system of the next experiment is WaGa. The experiment is described as above. The settings on record: MCC and control cell lines, CellTiter-Glo viability, 72 h; series mostly up to 46 µM. The method in brief:
as §1
(ATP-based viability assays read luminescence as a measure of living cells.)
For `COC(=O)[C@@H]1[C@H]2C[C@H]3c4[nH]c5ccccc5c4CCN3C[C@@H]2CC[C@@H]1O`, the Potency entry was “inactive”.
In the case of `CCCCCN(C)CCC(O)(P(=O)(O)O)P(=O)(O)O`, the Potency entry is “inactive”.
On to `CCC(CC)[C@H](NC(C)=O)[C@@H]1[C@H](O)[C@@H](C(=O)O)C[C@@H]1N=C(N)N`, for which the Potency entry is “inactive”.
Regarding `Cn1c(N2CCCCS2(=O)=O)nc(C(=O)NCc2ccc(F)cc2)c(O)c1=O`, the Potency result was “inactive”.
The same measure, in the same setting: as for `CCC(=O)O[C@]1(C(=O)CO)CC[C@H]2[C@@H]3CCC4=CC(=O)CC[C@]4(C)[C@@H]3CC[C@@]21C`, the entry is “inactive”; as for `CC1CCC(C(=O)N(c2cc(C#CC(C)(C)C)sc2C(=O)O)C2CCC(O)CC2)CC1` (stereo unspecified), “inactive”; as for `CCCNC(=O)NS(=O)(=O)c1ccc(Cl)cc1`, “inactive”.
As to `COc1cc(O)c2c(c1)C(=O)c1cc(C)cc(O)c1C2=O`, the Potency result was “inactive”.
With `COc1ccc(-c2coc3cc(O)cc(O)c3c2=O)cc1`, the Potency entry is “inactive”.
`CCN(CC)CCNC(=O)c1ccc(N)cc1`: the Potency result is “inactive”.
As to `CC(=Cc1ccccc1)C=C1SC(=S)N(CC(=O)O)C1=O`, the Potency entry was “inactive”.
Turning to `Cc1ccc(Nc2cc(-c3cccc(N4C(=O)c5ccccc5C4=O)c3)ncn2)cc1NS(C)(=O)=O`, the Potency entry was “inactive”.
For the molecule `Cc1cccc(C)c1OCC(C)N` (stereo unspecified), the Potency result was “inactive”.
`CCOC(=O)C1=C(N)Oc2ccc(Br)cc2C1C(C#N)C(=O)OCC` (stereo unspecified): the Potency result is “inactive”.
`O=C(O)c1cc(-c2ccccc2)nc2ccccc12`: the Potency entry is “inactive”.
`O=c1cc(-c2cccc3c2Sc2ccccc2S3)oc(N2CCOCC2)c1`: the Potency result was “inactive”.
Regarding `CC#CCn1c(N2CCC[C@@H](N)C2)nc2c1c(=O)n(Cc1nc(C)c3ccccc3n1)c(=O)n2C`, the Potency result was “inactive”.
Still for that read-out and setting: then `OC[C@H]1O[C@@H](n2cnc3c2NC=NC[C@@H]3O)C[C@H]1O`, with “inactive”.
`NC(N)=Nc1nc(CSCC/C(N)=N/S(N)(=O)=O)cs1`: the Potency entry was “inactive”.
With `CN(C)CCC=C1c2ccccc2COc2ccc(CC(=O)O)cc21`, the Potency entry was “inactive”.
Still for that read-out and setting: as for `COc1ccccc1N1CCN(CCCNc2cc(=O)n(C)c(=O)n2C)CC1`, the entry is “inactive”; as for `COc1cccc(-c2cc(=O)c3ccccc3o2)c1N`, “inactive”; as for `Cc1ccc([C@@H]2O[C@H](CO)[C@@H](O)[C@H](O)[C@@H]2O)cc1Cc1ccc(-c2ccc(F)cc2)s1`, “inactive”.
Same read-out and setting: then `O=C(OCC#CCSc1nnc(-c2cccc3ccccc23)o1)c1cc2ccccc2s1`, with “inactive”.
